According to PubChem BioAssay:
Several values for one entry are separate records, joined by “and”; a condition that tells them apart may be missing. Equal values may be shown once. Activity calls are given as the source filed them. Unless noted, the rule behind the calls is not given here.

Assays:
[1] = test system: XIP peptide (Xip251-270) binding; test: small-molecule binders of XIP peptide, primary screen, biochemical, small-molecule microarray, fluorescence 635/667 nm, 0.1 µg/mL protein (AID 1182); settings: fluorescent protein binding, 635 nm, higher = more signal, called active from +8 up or from −8 down
XIP peptide (Xip251-270) = test: small-molecule binders of XIP peptide, primary screen, biochemical, small-molecule microarray, fluorescence 635/667 nm, 0.5 µg/mL protein (AID 1183); settings: small-molecule microarray binding, fluorescence 635 nm; higher = more signal
[2] = Plasmodium falciparum growth inhibition, primary screen, strain 3D7, DAPI fluorescence, 100 nL (AID 1184);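 note: parasites grown inside human red blood cells in medium with human serum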; settings: P. falciparum 3D7 growth, 3 d, higher = more signal
[3] = target: Homeobox protein Hox-A13 (Mus musculus) (UniProt Q62424); test: inhibitors of HoxA13-DNA binding, primary screen, biochemical, fluorescence polarization, labeled oligonucleotide (AID 1185); settings: 15 min, higher = more signal, called active from +8 up or from −8 down
Chain of Homeobox protein Hox-A13 (Mus musculus) (Q62424 whole entry, looked up): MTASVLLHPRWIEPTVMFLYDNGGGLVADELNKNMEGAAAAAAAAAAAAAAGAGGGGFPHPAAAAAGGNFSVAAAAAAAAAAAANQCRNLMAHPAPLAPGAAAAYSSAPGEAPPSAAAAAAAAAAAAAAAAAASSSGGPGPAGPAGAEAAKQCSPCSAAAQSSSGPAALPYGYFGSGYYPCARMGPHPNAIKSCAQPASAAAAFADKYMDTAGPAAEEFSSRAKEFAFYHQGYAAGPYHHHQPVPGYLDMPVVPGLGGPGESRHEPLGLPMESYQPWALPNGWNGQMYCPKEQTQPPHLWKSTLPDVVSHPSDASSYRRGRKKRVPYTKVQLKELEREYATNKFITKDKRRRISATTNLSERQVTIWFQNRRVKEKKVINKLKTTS

[4] = inhibitors of hydroxyurea-induced Chk1 phosphorylation, primary screen, imaging, HeLa, phospho-Chk1 antibody, percent positive cells (AID 1186); settings: hydroxyurea-induced phospho-Chk1 immunofluorescence imaging, higher = more signal
[5] = inhibitors of hydroxyurea-induced Chk1 phosphorylation, primary screen, imaging, HeLa, phospho-Chk1 nuclear intensity (AID 1187); settings: hydroxyurea-induced phospho-Chk1 immunofluorescence imaging, higher = more signal

SMILES	composite z-score [1]	composite z-score (XIP peptide (Xip251-270))	z-score [2]	z-score [3]	z-score [4]	z-score [5]
CCCCN1CC=CC23O[C@@H]4C=CCCOC(=O)C4[C@H]2C(=O)N(C(C)CO)[C@@H]3C1=O (some centres not stated)	-0.0981 (inactive) and -0.455 (inactive)	-0.41 and -0.585	0.0728 and -0.271	-5.84 (inactive) and -4.77 (inactive)	0.34 (inactive) and -0.204 (inactive)	0.293 (inactive) and -0.258 (inactive)
CN1C(=O)C2CC=C([C@H]3Oc4ccccc4S(=O)(=O)N4CCC[C@@H]34)CC2C1=O (some centres not stated)	-0.0989 (inactive) and 0.181 (inactive)	-0.128 and -1.09	-0.292 and -0.542	-2 (inactive) and -1.92 (inactive)	0.0695 (inactive) and 0.549 (inactive)	-0.12 (inactive) and 0.575 (inactive)
C=CCN(CCCC)C(=O)C(c1cccs1)N(C(=O)/C=C\C(=O)O)c1c(Cl)cccc1CO (configuration not stated)	-1.2 (inactive) and -0.551 (inactive)	-1.64 and 0.45	-0.486 and -0.375	0.477 (inactive) and -0.33 (inactive)	0.0771 (inactive) and -0.132 (inactive)	0.677 (inactive) and -0.0581 (inactive)
O=C1C[C@]2(c3ccc([N+](=O)[O-])cc3)C(=O)N(Cc3ccccc3)c3cc(CO)ccc3[C@H]2N1C1CCCCC1	-0.182 (inactive) and 0.877 (inactive)	-0.242 and 0.519	1.04 and -1.97	-1.48 (inactive) and -3.19 (inactive)	0.112 (inactive) and -0.427 (inactive)	0.357 (inactive) and -0.265 (inactive)
C=C[C@@H](OC)[C@H](O)c1ccc(O)c(F)c1	-0.25 (inactive) and -2.1 (inactive)	0.116 and 0.444	0.295 and 0.636	-0.933 (inactive) and 0.017 (inactive)	0.591 (inactive) and -0.353 (inactive)	0.496 (inactive) and 0.357 (inactive)
C=C[C@H](OC)[C@@H](O)c1ccc(O)c(F)c1	0.406 (inactive) and -0.397 (inactive)	0.563 and 0.0248	1.66 and 0.778	0.0518 (inactive) and 0.0165 (inactive)	-0.0834 (inactive) and -0.834 (inactive)	-0.132 (inactive) and -0.265 (inactive)
CCOC(=O)[C@@H]1CC2O[C@]23C[C@@H]1C(=O)N1CCC[C@@H]1[C@H]3O[Si](C)(C)C(C)(C)C (some centres not stated)	-0.86 (inactive) and -0.342 (inactive)	-0.791 and 0.0241	-0.662 and 1.63	-4.09 (inactive) and -1.56 (inactive)	0.271 (inactive) and 0.387 (inactive)	0.288 (inactive) and 0.549 (inactive)
COC(=O)c1c2oc(c1C(=O)OC)C(=O)N[C@@H](Cc1ccccc1)Cn1cc(nn1)C1(CCCCC1)NC(=O)N[C@H](CO)CC2	0.398 (inactive) and -0.338 (inactive)	0.762 and 0.215	0.53 and 1.25	-4.76 (inactive) and -2.08 (inactive)	-0.496 (inactive) and 0.267 (inactive)	0.184 (inactive) and 0.279 (inactive)
C[N+](C)(C)CCCCCCNC(=O)[C@H]1C[C@H]2C(=O)N[C@@H](CCCC[N+](C)(C)C)C(=O)N2[C@H]1c1ccc(O)cc1	0.0514 (inactive) and -0.283 (inactive)	0.0535 and -0.189	-1.28 and 0.581	0.627 (inactive) and -1.31 (inactive)	-0.563 (inactive) and 0.0546 (inactive)	-0.225 (inactive) and -0.0689 (inactive)
C[C@@]1([C@@H](NC(=O)Cc2ccccc2)c2ccc(-c3ccccc3)cc2)C[C@H]1C1CCCCC1	0.142 (inactive) and -0.175 (inactive) and -0.0036 (inactive)	0.0261 and -0.867 and 0.444	-1.3 and -0.345 and -1.39	1.49 (inactive) and -0.249 (inactive) and -1.63 (inactive)	0.641 (inactive) and 0.338 (inactive) and 0.416 (inactive)	1.03 (inactive) and 0.448 (inactive) and -0.21 (inactive)
C=CCN(CCCC)C(=O)C1N(CCOCCO)C(=O)C2C(C(=O)O)C3C=CC21O3 (configuration not stated)	0.175 (inactive) and 0.306 (inactive)	1.07 and -0.932	0.172 and 0.134	-1.14 (inactive) and -0.529 (inactive)	-0.24 (inactive) and 0.924 (inactive)	-0.299 (inactive) and 0.869 (inactive)
C=CCN(C(=O)C(c1cccs1)N(C(=O)/C=C\C(=O)O)c1ccc(CCO)cc1)c1ccc(OC)cc1 (configuration not stated)	-0.104 (inactive) and -0.169 (inactive)	-0.0376 and -1.95	-0.142 and -0.395	-0.698 (inactive) and -0.535 (inactive)	-0.157 (inactive) and 0.581 (inactive)	0.686 (inactive) and 0.548 (inactive)
C=C[C@@H](C)[C@@H](O)c1ccc(O)c2ccccc12	0.238 (inactive) and 0.467 (inactive)	-0.54 and -0.684	1.31 and -0.772	-3.43 (inactive) and -4.33 (inactive)	0.789 (inactive) and 0.536 (inactive)	1.17 (inactive) and 0.193 (inactive)
CCC[C@@H]1C[C@@]1(CCC)[C@@H](NC(=O)c1ccc(-c2ccccc2)cc1)c1cccc(Cl)c1	0.176 (inactive) and 0.184 (inactive)	-0.659 and 0.146	-0.687 and -1.16	-3.47 (inactive) and -5.25 (inactive)	0.722 (inactive) and 0.514 (inactive)	-0.198 (inactive) and 0.301 (inactive)
C=C[C@@H](OC)[C@H](O)c1ccc(OC)c(O)c1	0.263 (inactive) and -0.18 (inactive)	-0.531 and -1.37	-0.151 and -0.337	-0.828 (inactive) and 0.853 (inactive)	0.719 (inactive) and -0.433 (inactive)	-0.0654 (inactive) and 0.0937 (inactive)
CC(CO)N1C(=O)[C@@H]2C3C(=O)OCCC=C[C@H]3OC23C=CCN(Cc2ccccc2)C(=O)[C@@H]13 (some centres not stated)	-0.05 (inactive) and 0.127 (inactive)	-0.4 and -0.181	-1.1 and -0.233	-5.29 (inactive) and -4.45 (inactive)	-0.769 (inactive) and -0.0621 (inactive)	-0.426 (inactive) and -0.217 (inactive)
CC(C)OC(=O)C=C1C[C@@H](c2ccccc2)O[C@@H](c2ccccc2)O1	-0.0817 (inactive) and 0.574 (inactive)	0.686 and 0.831	-0.129 and 0.276	-3.55 (inactive) and -3.56 (inactive)	-0.502 (inactive) and -0.334 (inactive)	-0.687 (inactive) and -0.132 (inactive)
